Assay outcomes (PubChem)
Cycloheximide cs: Cycloheximide Counterscreen for Small Molecule Inhibitors of Shiga Toxin; cell reporter, cycloheximide protein synthesis inhibition counterscreen; max response, %; 300,000 compounds, 12% hits; in the data active = max response mostly above about 13%, no sharp cut-off; inactive = mostly below about 14%; note: read at 38.3 µM for the half of the compounds with a filed dose; 0% is about no effect
NS1 function inh: qHTS Assay for Inhibitors of Influenza NS1 Protein Function. 270,000 compounds, 0.4% hits. Potency, µM (highest dose often 46.1 µM), without a hit: top-dose activity, positive = more growth. AID 2326, 2010; calls by dose curve; note: potency is the fitted concentration of half-maximal effect; actives are rising curves; nearly all actives have a fitted effect of over 50% in size
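S. cerevisiae expressing influenza A NS1, grown in glucose, washed, then diluted 1:100 into pH 6.0 -URA galactose medium with 23 nl compound. Growth recovery read as OD600; NS1-free strain serves as control.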
Sm TGR inh: qHTS Assay for the Inhibitors of Schistosoma Mansoni Peroxiredoxins. 360,000 compounds, 3% hits. purified TGR, DTNB reduction, TNB absorbance 405 nm. Potency, µM (top dose mostly 114 µM), for inactives: at the top dose activity change, negative = inhibition, hits mostly inhibitors. AID 485364, 2010; note: potency is the fitted concentration of half-maximal effect; % is set by controls: 0 for no effect and ±100 for the full control effect; nearly all actives have a fitted effect of over 60% in size
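First, TGR (20 nM dispensed) and NADPH were mixed with compound. Second, a 15 min room-temperature incubation followed. Third, further NADPH and then DTNB were added to start the reaction. Finally, TNB absorbance was monitored kinetically.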
Pf growth 96h: Primary qHTS for delayed death inhibitors of the malarial parasite plastid, 96 hour incubation. Potency, µM (doses to about 28.7 µM), inactives show at the highest dose activity change, negative = inhibition, hits mostly inhibitors. P. falciparum luciferase reporter growth, 96 h. AID 504834, 2011. 320,000 compounds, 6.9% hits; note: potency is the fitted concentration of half-maximal effect; % is set by controls: 0 for no effect and ±100 for the full control effect
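P. falciparum expressing integrated firefly luciferase, in erythrocytes at 2% hematocrit, 0.05% parasitemia, incubated with compounds 96 h at 37 C, 5% CO2. Growth inhibition read as loss of luminescence; two-generation exposure targets delayed-death apicoplast inhibitors.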
Shiga toxin inh: A qHTS for Small Molecule Inhibitors of Shiga Toxin | Vero cells, Shiga toxin protein synthesis inhibition reporter | inhibition, % at 38.7 µM | 290,000 compounds, 9.2% hits; in the data active = inhibition mostly above about 28%, no sharp cut-off; inactive = mostly below about 43%; note: 0% is about no effect
Pf growth 48h: Primary qHTS for delayed death inhibitors of the malarial parasite plastid, 48 hour incubation. P. falciparum luciferase growth in erythrocytes, 48 h. 310,000 compounds, 5.9% hits. Potency, µM (top dose mostly 28.7 µM), inactives show at the highest dose activity change, negative = inhibition, hits mostly inhibitors. AID 504832, 2011; note: potency is the fitted concentration of half-maximal effect; % is set by controls: 0 for no effect and ±100 for the full control effect
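Read-out is firefly luciferase luminescence from an integrated reporter in P. falciparum, so falling signal marks reduced parasite growth. Infected erythrocytes were at 2% hematocrit and 0.1% parasitemia (final) in Albumax-supplemented RPMI 1640.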
Numbers without * were called inactive; i = inactive; ? = inconclusive; . = no result given; + = active, no number; [ ] = dose if it differs, or a comment. The list is not random: actives were taken first. Their share in the collection is about 21%. Unless noted, calls come from the whole dose curve; as a rule, active = well fitted curve in the direction sought with a large enough effect; inconclusive = small, poorly fitted or top-dose-only effect, or another doubt; inactive = no such curve, though single readings can be large; an effect the other way counts as inactive or inconclusive.

SMILES	Cycloheximide cs	NS1 function inh	Sm TGR inh	Pf growth 96h	Shiga toxin inh	Pf growth 48h
CN(C)c1ccc2nc3c(=O)[nH]c(=O)nc-3n(CC(O)C(O)C(O)CO)c2c1 (centres undefined)	-3	1%	9%	44%	-1	4.1µM*
O=C(O)c1ccc(/C=C2\CCCc3c2nc2ccccc2c3C(=O)O)cc1	-3	15%	-2%	23%	-8	16%
COc1cc(OC)c2c(-c3cccc(-c4ccc(N(C)C)cc4)c3)cc(=O)oc2c1	37*	.	.	.	+	.
COCc1nnc(NC(=O)CCS(=O)(=O)c2ccccc2)s1	1	-11%	-2%	19%	-3	-19%
Cc1c(Cl)cccc1NC(=O)CNCc1ccccc1F	1	.	1%	19%	13	-11%
Cn1c(=O)c(NC2CCCCC2)c2c3c(cccc31)C(=O)c1ccccc1-2	-1	-6%	13%	0%	-4	13µM*
NC(=O)c1ccccc1NCC(=O)c1ccc(F)cc1	29*	-6%	3%	38%	48*	34%
CC1=CC(=O)N(c2ccc(C)cc2)C1c1ccc(Cl)cc1 (centres undefined)	4	-1%	1%	?	9	?
Cn1c(=O)c2c(ncn2CCOc2ccc(F)cc2)n(C)c1=O	-1	-12%	5%	-21%	20	2%
O=C(NNC1=C(C(=O)C(F)(F)F)CCC1)c1ccc(Cl)cc1	18*	-126%	2%	2.9µM*	86*	19%
O=C(CN(C(=O)CCC(=O)Nc1ccccn1)C1CCCC1)NCc1ccccc1	-3	7%	5%	?	-7	14%
CC(C)c1nnc(NC(=O)CCc2ccccc2)s1	19*	2%	7%	0%	28	22%
CCOc1cccc(OCCOc2ccccc2[N+](=O)[O-])c1	4	-25%	0%	?	-18	?
CC(=O)Nc1ccc(C2=NNC(=NCC3CCCO3)SC2)cc1 (centres undefined)	-1	14%	-1%	-45%	60	3%
Cn1c(CSc2ncccn2)nnc1SCC(=O)N1CCCC1	1	2%	.	?	16	11%
Cc1ccccc1C(=O)c1c[nH]c(C(=O)NCCc2ccccn2)c1	12	.	7%	9.3µM*	13	12µM*
COCCCNC(=S)N1CCN(c2nc(-c3ccc(F)cc3)cs2)CC1	9	-55%	1%	?	.	?
COc1ccc(OC)c(N=c2ssnc2Cl)c1	-2	-107%	56µM*	1.7µM*	-4	22%
Cc1cc(N=Cc2c(CO)cnc(C)c2O)c(N=Cc2c(CO)cnc(C)c2O)cc1C.[Zn]	.	-3%	.	.	.	.
Cc1cc(C(=O)COC(=O)c2ccc[nH]c2=O)c(C)n1C1CC1	27*	6%	0%	40%	58*	61%
CCCC(=O)Nc1sc(Cc2ccccc2)c(C)c1C(N)=O	9	-7%	3%	26%	-6	-9%
COC(=O)C1=C(c2cccc(C#N)c2)C[C@@H]2CC[C@H]1N2C(=O)NCc1ccco1	.	.	35µM*	2%	.	2%
N#Cc1cc2c(=O)n3ccccc3nc2n(Cc2ccco2)c1=NC(=O)c1ccco1	-4	28%	-24%	12µM*	11	?
CCCOc1cc(CN2CCCCC2)cc(C(C)=O)c1	-3	9%	?	9.3µM*	17	8%
O=C(N/N=C/c1cccc([N+](=O)[O-])c1)c1cccc2cc[nH]c12	29*	.	5%	-1%	58*	48%
SMILES	Cycloheximide cs	NS1 function inh	Sm TGR inh	Pf growth 96h	Shiga toxin inh	Pf growth 48h
CCCn1c(Nc2nc3ccccc3n2C)nc2ccccc21	-4	-189%	2%	7.4µM*	-7	7.4µM*
Cc1ccc(NC2Nc3cc(C)nn3S2)c(C)c1 (centres undefined)	57*	.	-24%	-6%	83*	254%
CCOc1ccc2[nH]c3c(NCCO)ncnc3c2c1	20*	-1%	-8%	12%	36	11%
Cc1cc2cc(CNC(=O)Nc3ccccc3)ccc2n1C	18*	?	-5%	-19%	48*	-6%
CC(C)(C)NC(=O)CSc1nc2ccc(NC(=O)CSc3nnnn3Cc3ccccc3)cc2s1	-3	3%	-9%	4.7µM*	-3	.
COC(=O)c1c(C)[nH]c(O)c1C=Nc1ccc(C#N)cc1	8	-11%	13µM*	65%[1.15 µM]	2	34%[1.15 µM]
CCNc1nc2c(c(=O)n(Cc3ccccc3)c(=O)n2C)n1Cc1ccccc1	-5	-11%	0%	24%	-7	10µM*
COc1ccc(-c2[nH]ncc2CN(C)CC2CCCCO2)cc1F (centres undefined)	-2	2%	5%	5%	10	-21%
COc1ccc(CN2CCN(C(C)C)C(CCO)C2)cc1Cn1cncn1 (centres undefined)	-2	2%	-16%	1%	9	56%
CC(C)c1ccc2c(c1)C(c1ccc(N3CCOCC3)cc1)=NNC(c1cccs1)=N2	45*	26%	-1%	?	54	?
COc1ccccc1CC(=O)NNC(=O)c1cccs1	1	2%	14%	0.26µM*	-6	17%
COc1ccc(NC(=O)Nc2ccc3nonc3c2)cc1	34*	-2%	9%	127%	66*	104%
Cn1c(SCC(=O)c2ccc(F)cc2)nnc1-c1cnccn1	32	?	-18%	?	44	24%
Cc1cc(NC(=O)CCl)on1	1	.	16µM*	?	11	10µM*
COc1ccc(NC(=O)c2ccc(S(=O)(=O)N(C)C)cc2)cc1	15	-2%	21%	?	35	-4%
CCOc1ccc2c(c1)c(C(C)=O)c(C)n2Cc1ccco1	-3	2%	10µM*	4%	-10	-3%
O=C(c1ccc(S(=O)(=O)N2CCCCCC2)cc1)N1CCN(c2ccccn2)CC1	-1	-31%	-2%	.	5	13µM*
Cc1ccccc1NC(=O)Cn1nnc(C(=O)NCCc2ccccc2)c1N	.	.	5%	.	.	.
O=C(CCNC(=O)C1CCN(S(=O)(=O)c2ccccc2)CC1)NCc1ccccc1Cl	-1	-14%	-5%	?	-9	-22%
CN(C)[C@@H]1C(=O)C(C(N)=O)=C(O)[C@]2(O)C(=O)C3=C(O)c4c(O)cccc4[C@](C)(O)[C@H]3C[C@@H]12	.	15%	.	.	.	.
Cc1ccc(Nc2cc(C)nc3c(C)cccc23)cc1	7	-6%	-18%	?	-4	?
Cc1cc(C(=O)COC(=O)c2ccc[nH]c2=O)c(C)n1-c1ccccc1	23	-9%	-2%	76%	24	78%
N/C(=N\OC(=O)Cc1cccs1)c1ccccc1	28*	-2%	-12%	39%	59*	104%
